# High-throughput results: PubChem BioAssay, National Center for Advancing Translational Sciences (NCATS)
# Most compounds without a hit are left out; they make up all but 21% or so of the library.
# SARS PLpro yeast: inhibitors of SARS-CoV papain-like protease in yeast. S. cerevisiae expressing SARS-CoV PLpro, growth rescue. Potency, µM (titrated, usually from 32.9 µM), for inactives: top-dose activity, positive = growth rescue, most hits filed as activators. 330,000 compounds, 0.19% hits. AID 485353; further: potency means the concentration at half of the fitted maximal effect; 0% is about no effect; nearly all actives have a fitted effect of over 55% in size
# Cycloheximide cs: counter-screen hit for Shiga toxin inhibitors, cycloheximide; cell reporter, cycloheximide protein synthesis inhibition counterscreen; max response, %; 300,000 compounds, 12% hits; in the data active means max response mostly above about 13%, no sharp cut-off; inactive means mostly below about 14%; further: read at 38.3 µM for the half of the compounds with a filed dose; 0% is about no effect
# NS1 function inh: influenza NS1 inhibition | 270,000 compounds, 0.4% hits | Potency, µM (series often up to 46.1 µM), for the others: top-dose activity, positive = more growth; further: potency means the concentration at half of the fitted maximal effect; actives are rising curves; nearly all actives have a fitted effect of over 50% in size
#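 A cell-based growth assay was used: compounds that relieve NS1-induced slow growth of budding yeast raise OD600. Assay medium was yeast nitrogen base with ammonium sulphate and -URA supplement, pH 6.0, with 2% galactose.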
# Pf growth 96h: P. falciparum growth inhibition at 96 hours | P. falciparum luciferase reporter growth, 96 h | Potency, µM (titrated, usually from 28.7 µM), inactives show at the top dose activity change, negative = inhibition, usual class: inhibitors | 320,000 compounds, 6.9% hits | AID 504834; active means well fitted inhibition curve with a large enough effect; inconclusive means small, poorly fitted or top-dose-only effect, or another doubt; inactive means no such curve, though single readings can be large or run the other way; further: potency means the concentration at half of the fitted maximal effect; on the % scale 0 is the no-effect control and ±100 the full control effect
#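 Two-generation exposure (96 h) targets delayed-death phenotype. Reporter parasites carrying integrated firefly luciferase, in red cells at 2% hematocrit and 0.05% parasitemia final, kept at 37 C, 5% CO2; luminescence loss indicates inhibition.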
# Shiga toxin inh: inhibitors of Shiga toxin in Vero cells | Vero cells, Shiga toxin protein synthesis inhibition reporter | inhibition, % at 38.7 µM | 290,000 compounds, 9.2% hits | AID 2315; in the data active means inhibition mostly above about 28%, no sharp cut-off; inactive means mostly below about 43%; further: 0% is about no effect
# Pf growth 48h: inhibits P. falciparum growth in the first generation, 48 h. 310,000 compounds, 5.9% hits. Potency, µM (titrated, usually from 28.7 µM), without a hit: at the highest dose activity change, negative = inhibition, actives largely listed as inhibitors. P. falciparum luciferase growth in erythrocytes, 48 h; active means well fitted inhibition curve with a large enough effect; inconclusive means small, poorly fitted or top-dose-only effect, or another doubt; inactive means no such curve, though single readings can be large or run the other way; further: potency means the concentration at half of the fitted maximal effect; on the % scale 0 is the no-effect control and ±100 the full control effect
#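 Luciferase-expressing P. falciparum in infected erythrocytes (2% hematocrit, 0.1% parasitemia final) in RPMI 1640/0.5% Albumax were exposed to compound for 48 hours at 37 C, 5% CO2; growth read as luminescence.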
# An asterisk follows results filed as active; i = inactive; ? = inconclusive; . = not tested or not shown. Unless noted, the call rests on the fitted dose curve.
SMILES,SARS PLpro yeast,Cycloheximide cs,NS1 function inh,Pf growth 96h,Shiga toxin inh,Pf growth 48h
O=C1CCC(=O)N1c1ccc(-c2nc3ccccc3s2)cc1,-2%,35*,-3%,41%,62*,i
Cc1ccc(C)c(CSc2nnc(-c3cccnc3)o2)c1,-7%,1,-69%,13µM*,-2,?
FC(F)(F)c1ccc(C2Nc3cccc4cccc(c34)N2)cc1,-5%,-2,9%,?,-10,?
CC(=O)Oc1ccc(/C=C2/C(=O)N(c3ccccc3)N=C2C)cc1,0%,10,4%,36%,3,-18%
COc1cccc(C2C(C(C)=O)=C(O)C(=O)N2CCNCCO)c1 (stereo not given),0%,-1,1%,?,-20,16%
COc1ccc(CNn2c(-c3cccc(C)c3)nc3ccccc3c2=O)cc1OC,3%,0,-9%,12µM*,-10,.
O=C(CSc1nc2ccccc2[nH]1)N1CCN(c2ccccc2)CC1,6%,11,-68%,?,43,?
CC(=O)Nc1cccc(-c2csc(NCc3ccco3)n2)c1,-4%,17,4%,72%,51*,?
Cc1ccc(-c2cnn(-c3cccc([N+](=O)[O-])c3)c2N)cc1,-2%,46*,-8%,100%,103*,202%
COc1cc([N+](=O)[O-])ccc1NC(=O)CC1SC(=Nc2ccc(F)cc2)N(CCC2=CCCCC2)C1=O (stereo not given),13%,3,?,1.9µM*,-11,?
COc1cc(NC(=S)NC(=O)c2c(OC)cccc2OC)ccc1NC(=O)c1cccs1,6%,-2,7%,9%,-24,5.2µM*
Cc1ccc(S(=O)(=O)Cc2ccc(C(=O)N3CCN(c4cccc(C)c4C)CC3)o2)cc1,-7%,-3,-49%,3.7µM*,-8,-2%
CCCc1ccc(Oc2cn[nH]c2-c2ccc(O)c(C)c2O)cc1,-27%,-1,-79%,10µM*,9,-26%
CC(C)c1ccc(NC(=O)COc2ccc(C3SCCS3)cc2)cc1,-2%,-4,0%,-8%,18,-4%
Cc1ccc(-n2nc3c(=O)n(CCCC(=O)NCc4cccc(Cl)c4)nc(C)c3c2C)cc1,-2%,19,-1%,?,-11,9.3µM*
CCN1CCN(C2=C(NS(=O)(=O)c3ccccc3)C(=O)c3ccccc3C2=O)CC1,-2%,12*,8%,2.9µM*,15,5.9µM*
Nc1c(C(=O)NC2CCCCC2)nsc1C(=O)OCC(=O)NC1CCCCC1,5%,-2,-14%,.,-1,1%
Cc1ccccc1NC(=O)CC1SCCNC1=O (stereo not given),4%,0,0%,26%,15,-1%
O=C(CN1C2=NCCCN2c2ccccc21)c1cccc(Br)c1,-5%,-3,16%,?,-9,?
Cc1cc(C(=O)NNS(=O)(=O)c2cc(C(=O)O)ccc2Cl)c(C)n1-c1ccccc1,1%,.,.,11%,.,-6%
O=C1CC(c2ccccc2)CC(O)=C1C=NCCN1CCN(Cc2ccccc2)CC1 (stereo not given),0%,-3,-1%,-13%,-10,?
COc1ccc(N2CCN(Cc3nc4ccccc4n3C)CC2)cc1,23%,-2,-18%,?,-2,-17%
c1coc(-c2ccnc(-n3cccc3)n2)c1,-2%,46*,.,110%,19,i
COC(=O)C1=CN(c2ccc(Cl)cc2)C=C(C(=O)OC)C1c1ccc([N+](=O)[O-])cc1,1%,1,4%,5.2µM*,-4,13µM*
O=C(Nc1ccccc1SCC1CSc2nc3ccccc3c(=O)n21)c1cccc(Cl)c1 (stereo not given),-1%,-5,-7%,?,8,10µM*
COC(=O)C(C(C)C)N1CC(=O)c2ccccc2S1(=O)=O (stereo not given),.,-2,.,.,-3,.
Cc1ccc2oc(=O)cc(CN3CCN(C/C=C/c4ccccc4)CC3)c2c1,0%,-1,5%,8.3µM*,-5,?
Cc1ccc(CCNC(=O)C2CCN(S(=O)(=O)N3CCCCC3)CC2)cc1,2%,-1,-3%,?,-8,-5%
CN(C)CCOc1ccc(-c2c(-c3ccccc3)sc3ccccc23)cc1,3%,.,.,.,.,.
